# Results from PubChem BioAssay (EPA / NIEHS).
# The source made the active and inactive calls. The calls were made as follows: active = hit-call score of the fitted dose curve at least 0.9, where 1 is the maximum; inactive = score below 0.9.
# How the values were obtained:
# [1] = ATG_CRE_CIS: Attagene CIS-FACTORIAL HepG2 Assay for human cAMP Responsive Element (CRE) binding protein 3 (AID 2282926); conditions: HepG2 CRE cis-reporter, Attagene multiplexed mRNA; actives raise or lower the signal
# Outline: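 Multiplexed transcription-unit reporters transfected into HepG2; 24 h dosing; RT-PCR/capillary electrophoresis fluorescence read-out; bidirectional fit vs DMSO.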
# [2] = target: CCAAT/enhancer-binding protein beta (Homo sapiens) (UniProt P17676); test: ATG_C_EBP_CIS: Attagene CIS-FACTORIAL HepG2 Assay for human CCAAT/Enhancer Binding Protein (C/EBP) beta (AID 2282927); conditions: HepG2 Attagene cis-factorial transcription factor reporter; actives raise or lower the signal
# Chain of CCAAT/enhancer-binding protein beta (Homo sapiens) (P17676 whole entry, looked up): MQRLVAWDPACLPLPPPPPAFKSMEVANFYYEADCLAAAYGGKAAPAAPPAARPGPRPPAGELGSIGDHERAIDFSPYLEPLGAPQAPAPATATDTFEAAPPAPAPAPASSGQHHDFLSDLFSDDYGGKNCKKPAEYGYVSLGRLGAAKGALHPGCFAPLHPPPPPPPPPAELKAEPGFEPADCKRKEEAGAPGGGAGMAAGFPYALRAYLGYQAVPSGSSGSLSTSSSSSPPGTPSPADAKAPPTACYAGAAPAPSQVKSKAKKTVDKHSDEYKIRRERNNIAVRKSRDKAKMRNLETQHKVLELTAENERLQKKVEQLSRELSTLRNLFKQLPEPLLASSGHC
# Outline: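 HepG2 transiently transfected with multiplexed reporter units under cis-regulatory promoters reporting endogenous C/EBPb activity. After 24 h exposure, reporter mRNA assayed by RT-PCR, fluorescent labelling, HpaI digestion and capillary electrophoresis; bidirectional fitting versus DMSO.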
# [3] = ATG_CMV_CIS: Attagene CIS-FACTORIAL HepG2 Assay for human CMV (Internal Marker) (AID 2282928); conditions: HepG2 CMV promoter reporter, transcription factor profiling; actives raise or lower the signal;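 also: endpoint acts as a background internal control marker rather than a target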
# Outline: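 Cell system: HepG2, transiently transfected multiple reporter units under cis promoters. Exposure: 24 h. Detection: RT-PCR, FAM labeling, HpaI digestion, capillary electrophoresis. Analysis: bidirectional, DMSO baseline.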
# [4] = ATG_DR4_LXR_CIS: Attagene CIS-FACTORIAL HepG2 Assay for human Liver X Receptor (LXR), DR4 submotif (AID 2282929); conditions: HepG2 Attagene DR4 cis-reporter, mRNA transcription; actives raise or lower the signal
# Outline: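 Fluorescence intensity of labelled reporter cDNA fragments, separated by capillary electrophoresis, gives the signal. HepG2 cells bearing cis-regulated reporter constructs were treated 24 h; activity fitted bidirectionally relative to DMSO negative control.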
# [5] = target: Aryl hydrocarbon receptor (Homo sapiens) (UniProt P35869); test: ATG_Ahr_CIS: Attagene CIS-FACTORIAL HepG2 Assay for human Aryl Hydrocarbon Receptor (Ahr) (AID 2282930); conditions: HepG2 AhR cis-factorial reporter transcription; actives raise or lower the signal
# Chain of Aryl hydrocarbon receptor (Homo sapiens) (P35869 whole entry, looked up): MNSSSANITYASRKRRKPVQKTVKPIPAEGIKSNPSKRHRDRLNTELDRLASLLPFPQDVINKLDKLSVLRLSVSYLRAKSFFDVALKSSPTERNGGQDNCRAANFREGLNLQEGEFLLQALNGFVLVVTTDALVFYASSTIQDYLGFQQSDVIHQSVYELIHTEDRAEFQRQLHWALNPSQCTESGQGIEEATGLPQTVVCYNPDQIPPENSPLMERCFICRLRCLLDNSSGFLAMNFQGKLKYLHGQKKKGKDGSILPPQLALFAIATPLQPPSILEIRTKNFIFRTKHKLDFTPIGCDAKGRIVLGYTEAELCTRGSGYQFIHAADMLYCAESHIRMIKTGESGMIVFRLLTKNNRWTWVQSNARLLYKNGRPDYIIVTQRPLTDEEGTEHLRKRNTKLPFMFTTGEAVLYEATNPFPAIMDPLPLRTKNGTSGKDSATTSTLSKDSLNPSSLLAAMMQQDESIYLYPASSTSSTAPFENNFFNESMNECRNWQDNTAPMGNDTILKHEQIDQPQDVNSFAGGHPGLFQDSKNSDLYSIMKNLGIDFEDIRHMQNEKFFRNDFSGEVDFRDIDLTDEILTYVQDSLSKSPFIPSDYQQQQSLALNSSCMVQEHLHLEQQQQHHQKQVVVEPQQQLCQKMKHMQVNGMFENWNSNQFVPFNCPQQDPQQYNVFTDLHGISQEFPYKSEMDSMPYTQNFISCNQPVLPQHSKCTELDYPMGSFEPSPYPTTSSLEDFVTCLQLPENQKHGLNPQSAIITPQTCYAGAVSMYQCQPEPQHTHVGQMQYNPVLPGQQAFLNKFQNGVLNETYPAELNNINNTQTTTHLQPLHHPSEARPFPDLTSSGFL
# Outline: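 HepG2 cells transiently transfected with cis-element-driven multiplexed reporter units; endogenous AhR activity read as reporter mRNA 24 h after dosing, via RT-PCR, 6-FAM labelling, HpaI digestion and capillary electrophoresis. Bidirectional fit relative to DMSO.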
# [6] = ATG_AP_1_CIS: Attagene CIS-FACTORIAL HepG2 Assay for human Activator Protein 1 (AP-1) (AID 2282931); conditions: HepG2 Attagene cis-factorial AP-1 reporter mRNA; actives raise or lower the signal
# Outline: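 Multiplexed HepG2 reporter assay, 24 h dosing. mRNA induction detected by RT-PCR plus capillary electrophoresis. Activity fitted in both directions against DMSO.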
# [7] = ATG_AP_2_CIS: Attagene CIS-FACTORIAL HepG2 Assay for human Activator Protein 2 (AP-2) (AID 2282932); conditions: HepG2 AP-2 cis-reporter, Attagene transcription factor profiling; actives raise or lower the signal
# Outline: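 Multiplexed mRNA reporter assay in HepG2: cis-regulated units report endogenous factor activity after 24 h treatment. Fluorescence from capillary electrophoresis of RT-PCR products gives the signal, with DMSO as baseline.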
# [8] = ATG_BRE_CIS: Attagene CIS-FACTORIAL HepG2 Assay for human Bone Morphogenetic Protein (BMP) Response Element (BRE) (AID 2282933); conditions: HepG2 BMP response element reporter, Attagene transcription factor profiling; actives raise or lower the signal
# Outline: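 Fluorescence-labelled reporter cDNA fragments, separated by capillary electrophoresis, gave the signal for this component of a 52-readout multiplex. HepG2 cells were transfected, exposed to chemicals for 24 h, and compared with DMSO using bidirectional fitting.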
# [9] = target: Transcription factor E2F1 (Homo sapiens) (UniProt Q01094); test: ATG_E2F_CIS: Attagene CIS-FACTORIAL HepG2 Assay for human E2F Transcription Factor 1 (AID 2282935); conditions: HepG2 Attagene cis-reporter, E2F reporter RNA transcripts; actives raise or lower the signal
# Chain of Transcription factor E2F1 (Homo sapiens) (Q01094 whole entry, looked up): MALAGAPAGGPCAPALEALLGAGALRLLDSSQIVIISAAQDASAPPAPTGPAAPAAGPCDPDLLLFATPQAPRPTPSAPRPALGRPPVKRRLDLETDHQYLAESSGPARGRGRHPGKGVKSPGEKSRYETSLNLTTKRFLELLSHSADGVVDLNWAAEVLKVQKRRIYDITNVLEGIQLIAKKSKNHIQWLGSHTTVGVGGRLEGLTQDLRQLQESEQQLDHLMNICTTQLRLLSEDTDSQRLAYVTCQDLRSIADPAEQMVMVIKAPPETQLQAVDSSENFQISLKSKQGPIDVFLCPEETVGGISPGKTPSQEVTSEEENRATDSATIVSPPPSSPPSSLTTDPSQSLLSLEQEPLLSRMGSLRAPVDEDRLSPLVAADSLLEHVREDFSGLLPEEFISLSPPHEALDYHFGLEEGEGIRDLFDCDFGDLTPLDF
# Outline: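 Measures reporter transcript levels via RT-PCR with capillary electrophoresis detection in HepG2 cells harboring cis-regulated reporter units; 24 h post-dose; bidirectional curve fitting with DMSO as baseline.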
# [10] = ATG_E_Box_CIS: Attagene CIS-FACTORIAL HepG2 Assay for human Enhancer Box (E-box) (AID 2282936); conditions: HepG2 E-box cis-reporter transcription, actives raise or lower the signal
# Outline: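 First, HepG2 cells receive multiple cis-regulated reporter constructs by transient transfection. Next, chemicals are applied for 24 h. Finally, reporter mRNA is quantified via RT-PCR and capillary electrophoresis, with DMSO as baseline.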
# [11] = ATG_M_61_CIS: Attagene CIS-FACTORIAL HepG2 Assay for M61 Transcription Factor (Internal Marker) (AID 2282937); conditions: HepG2 Attagene CIS-FACTORIAL M61 internal marker reporter; actives raise or lower the signal
# Outline: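 Endogenous transcription factor activity in HepG2 is read through transiently transfected cis-element reporter units. After 24 h dosing, RNA undergoes reverse transcription, PCR and primer extension with 6-FAM before capillary electrophoresis; DMSO-referenced bidirectional fit.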
# [12] = ATG_EGR_CIS: Attagene CIS-FACTORIAL HepG2 Assay for human Early Growth Response 1 (EGR1) (AID 2282938); conditions: HepG2 Attagene CIS-FACTORIAL EGR reporter mRNA; actives raise or lower the signal
# Outline: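 Activity is taken as induction or loss of reporter mRNA versus DMSO, fitted bidirectionally. Transcripts from cis-regulated reporter units in transiently transfected HepG2 were measured after 24 h by RT-PCR with capillary electrophoresis.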
# [13] = ATG_M_19_CIS: Attagene CIS-FACTORIAL HepG2 Assay for M19 Transcription Factor (Internal Marker) (AID 2282939); conditions: HepG2 Attagene CIS-FACTORIAL M19 internal marker reporter; actives raise or lower the signal
# Outline: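 HepG2, MRTU transient transfection, 24 h dosing. Total RNA → RT-PCR → 6-FAM primer extension → HpaI digest → CE fluorescence. Bidirectional curve fit, DMSO negative control.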
# [14] = ATG_Ets_CIS: Attagene CIS-FACTORIAL HepG2 Assay for human Erythroblast Transformation Specific (ETS) (AID 2282941); conditions: HepG2 ETS cis-reporter transcription, actives raise or lower the signal
# Outline: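 After transient cis-reporter transfection, HepG2 cells receive test chemical for 24 h. Reporter mRNA levels, measured by RT-PCR and capillary electrophoresis fluorescence, are analysed bidirectionally relative to the DMSO baseline.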
# [15] = target: Hepatocyte nuclear factor 3-beta (Homo sapiens) (UniProt Q9Y261); test: ATG_FoxA2_CIS: Attagene CIS-FACTORIAL HepG2 Assay for human Forkhead box A2 (FOXA2) (AID 2282942); conditions: HepG2 cis-reporter transcription factor activity, 24 h; actives raise or lower the signal
# Chain of Hepatocyte nuclear factor 3-beta (Homo sapiens) (Q9Y261 whole entry, looked up): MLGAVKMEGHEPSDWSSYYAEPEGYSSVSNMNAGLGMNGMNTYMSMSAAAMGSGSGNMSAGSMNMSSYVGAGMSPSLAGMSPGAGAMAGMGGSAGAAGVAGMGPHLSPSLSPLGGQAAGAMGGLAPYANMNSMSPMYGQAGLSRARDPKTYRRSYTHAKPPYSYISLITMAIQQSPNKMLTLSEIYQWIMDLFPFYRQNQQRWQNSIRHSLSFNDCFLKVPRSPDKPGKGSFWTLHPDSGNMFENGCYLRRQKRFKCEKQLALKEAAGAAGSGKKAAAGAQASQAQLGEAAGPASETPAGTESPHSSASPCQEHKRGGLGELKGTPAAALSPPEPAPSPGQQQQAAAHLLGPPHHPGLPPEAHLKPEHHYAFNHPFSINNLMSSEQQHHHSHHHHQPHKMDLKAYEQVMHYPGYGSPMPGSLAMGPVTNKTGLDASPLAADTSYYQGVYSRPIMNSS
# Outline: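 Reporter transcript induction is measured by fluorescence after capillary electrophoresis of RT-PCR products from HepG2 cells exposed 24 h. Cis-regulated reporter units report endogenous factor activity; curves fitted both directions against DMSO.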
# [16] = ATG_FoxO_CIS: Attagene CIS-FACTORIAL HepG2 Assay for human Forkhead box O (FoxO) (AID 2282943); conditions: HepG2 Attagene cis-reporter, FoxO element, mRNA; actives raise or lower the signal
# Outline: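 HepG2 cells transiently transfected with cis-element-driven reporter units report endogenous FoxO activity. After 24 h chemical exposure, reporter mRNA quantified by RT-PCR, fluorescent labeling, HpaI digestion and capillary electrophoresis; bidirectional fit versus DMSO.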
# [17] = ATG_GATA_CIS: Attagene CIS-FACTORIAL HepG2 Assay for human GATA Binding Protein (AID 2282944); conditions: HepG2 GATA cis-element reporter, Attagene multiplex mRNA; actives raise or lower the signal
# Outline: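 Cells: HepG2, transiently transfected with cis-regulated reporter transcription units. Exposure: 24 h. Detection: RT-PCR plus capillary electrophoresis of FAM-labeled fragments. Analysis: bidirectional, DMSO as baseline.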
# [18] = ATG_GLI_CIS: Attagene CIS-FACTORIAL HepG2 Assay for human Zinc Finger Protein GLI1 (AID 2282945); conditions: HepG2, Attagene cis-factorial reporter mRNA, GLI element; actives raise or lower the signal
# Outline: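 Transiently transfected HepG2 cells report endogenous transcription factor activity via cis-element-driven reporter units. After 24 h compound exposure, reporter mRNA was measured by RT-PCR with capillary electrophoresis; bidirectional fitting against DMSO baseline.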
# [19] = ATG_ERE_CIS: Attagene CIS-FACTORIAL HepG2 Assay for Estrogen Response Element (ERE) (AID 2282940); conditions: HepG2 ERE cis-reporter, Attagene RNA transcript; actives raise or lower the signal
# Outline: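 After a 24 h chemical treatment, RNA from reporter-transfected HepG2 cells is reverse-transcribed, PCR-amplified and fluorescently labelled. Fragments separated by capillary electrophoresis give reporter signal; DMSO serves as negative control.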
smiles,measurement,setting,value
CCCCCCCCCCCCSC,outcome,[1],inactive
same,outcome,[2],inactive
same,AC50,[3],100 µM (active)
same,outcome,[4],inactive
same,outcome,[5],inactive
same,outcome,[6],inactive
same,outcome,[7],inactive
same,outcome,[8],inactive
same,outcome,[9],inactive
same,outcome,[10],inactive
same,outcome,[11],inactive
same,outcome,[12],inactive
same,outcome,[13],inactive
same,outcome,[14],inactive
same,outcome,[15],inactive
same,outcome,[16],inactive
same,outcome,[17],inactive
same,outcome,[18],inactive
N#Cc1ccc(CC(=NNC(=O)Nc2ccc(OC(F)(F)F)cc2)c2cccc(C(F)(F)F)c2)cc1,outcome,[1],inactive
same,outcome,[2],inactive
same,outcome,[3],inactive
same,outcome,[4],inactive
same,AC50,[5],53.1 µM (active)
same,outcome,[6],inactive
same,outcome,[7],inactive
same,outcome,[8],inactive
same,outcome,[9],inactive
same,outcome,[10],inactive
same,outcome,[11],inactive
same,outcome,[12],inactive
same,outcome,[13],inactive
same,outcome,[19],inactive
same,outcome,[15],inactive
same,outcome,[16],inactive
same,outcome,[17],inactive
same,outcome,[18],inactive
Cc1ccc2sc3cccc(C)c3c2c1,outcome,[1],inactive
same,outcome,[2],inactive
same,outcome,[3],inactive
same,outcome,[4],inactive
same,outcome,[5],inactive
same,outcome,[6],inactive
same,outcome,[7],inactive
same,outcome,[8],inactive
same,outcome,[9],inactive
same,outcome,[11],inactive
same,outcome,[12],inactive
same,outcome,[13],inactive
same,outcome,[19],inactive
same,outcome,[14],inactive
same,outcome,[15],inactive
same,outcome,[16],inactive
same,outcome,[17],inactive
same,outcome,[18],inactive
C[C@]12CC[C@H]3[C@@H](CCC4=CC(=O)CC[C@@]43C)[C@@H]1CC[C@@H]2C(=O)CO,outcome,[1],inactive
same,outcome,[2],inactive
same,outcome,[3],inactive
same,outcome,[4],inactive
same,outcome,[5],inactive
same,outcome,[6],inactive
same,outcome,[7],inactive
same,AC50,[8],100 µM (active)
same,outcome,[9],inactive
same,outcome,[10],inactive
same,AC50,[12],55.9 µM (active)
same,outcome,[13],inactive
same,AC50,[19],0.635 µM (active)
same,outcome,[14],inactive
same,outcome,[15],inactive
same,outcome,[16],inactive
same,outcome,[17],inactive
same,outcome,[18],inactive
